# DT40 TDP1 no CPT – qHTS for Inhibitors of human tyrosyl-DNA phosphodiesterase 1 (TDP1): qHTS in cells in absence of CPT; DT40 Tdp1-/- hTDP1 cells, no CPT, ATP luminescence, 48 h; Potency, µM (highest dose often 46.2 µM), for the others: top-dose activity change, negative = growth inhibition, usual class: inhibitors; 420,000 tested, 15% active; further: on the % scale 0 is the no-effect control and ±100 the full control effect; nearly all actives have a fitted effect of over 55% in size
#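 Readout: luminescence from CellTiter-Glo after 30 min in the dark at RT. Cells: DT40 Tdp1-/- with stable hTDP1, 400/well. Exposure: compounds alone, ≥48 hr, 37 °C.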
# DT40 TDP1 CPT – DT40-hTDP1 cell growth loss with CPT; 420,000 tested, 12% active; AID 686979; chicken DT40 Tdp1-/-;hTDP1 cells + 20 nM CPT, ATP luminescence, 48 h; Potency, µM (series often up to 46.2 µM), inactives show top-dose activity change, negative = growth inhibition, hits mostly inhibitors; further: on the % scale 0 is the no-effect control and ±100 the full control effect; nearly all actives have a fitted effect of over 55% in size
#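 Chicken DT40 Tdp1-/- cells complemented with human TDP1, 400 cells/well, exposed to compounds plus 20 nM camptothecin for at least 48 h at 37 C; viability read as ATP content by CellTiter-Glo luminescence.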
# HepG2 tox – kills HepG2 cells in TGF-b inhibitor counter-screen | HepG2 CAGA-GFP viability, ATP luminescence, 18 h | Potency, µM (doses to about 46.1 µM), for the others: at the highest dose activity change, negative = cytotoxicity, hits mostly cytotoxic | 410,000 tested, 0.76% active | AID 588856
#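 HepG2 CAGA-GFP cells (1000/well, DMEM with 1% FBS) received compound, then TGF-beta at 500 pg/mL final, and were incubated 18 hours at 37 degrees C. Viability was read by CellTiter-Glo luminescence. Media-only wells were set as complete cell-killing and DMSO as no toxicity.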
# HT1080 IDH1KD tx – toxicity to HT-1080 IDH1 knockdown cells (counter line) | Potency, µM (doses to about 46.1 µM), inactives show at the top dose activity, negative = toxicity, actives largely listed as cytotoxic | 360,000 tested, 2% active | HT-1080 IDH1 knockdown viability, ATP luminescence, 48 h;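 further: 0% = DMSO wells and -100% = cell-free medium wells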
#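 IDH1KD HT-1080 cells, 750/well, RPMI + 5% FBS; compound pinned after 2 h settling; 48 h, 37 °C; CellTiter-Glo luminescence; % activity normalised to DMSO and no-cell wells; curves fitted, classed by r2 and efficacy.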
# HT1080-NT tox – kills 2HG-producing HT-1080-NT fibrosarcoma cells | Potency, µM (doses to about 46.1 µM), for the others: at the highest dose activity, negative = less viability, actives largely listed as cytotoxic | HT-1080-NT fibrosarcoma viability, CellTiter-Glo ATP luminescence, 48 h | 360,000 tested, 1.6% active;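 further: NT is the 2HG producing partner of a matched IDH1 knockdown line; 0% = DMSO-treated cells and -100% = media-only wells without cells; nearly all actives have a fitted effect of over 55% in size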
#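 Fibrosarcoma NT cells, 750 per well in 5% FBS RPMI, were exposed to compound for 48 hours. Viability: CellTiter-Glo luminescence.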
# TGFb inhibitor – TGF-b pathway inhibition; HepG2 CAGA-GFP TGF-b/SMAD3 reporter, GFP fluorescence, 18 h; TGF-beta stimulated, 500 pg/mL final; Potency, µM (doses to about 46.1 µM), inactives show top-dose activity, negative = inhibition, usual class: inhibitors; 410,000 tested, 1.2% active; further: on the % scale 0 is the no-effect control and ±100 the full control effect; nearly all actives have a fitted effect of over 65% in size
#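 TGF-beta reporter screen: HEPG2 CAGA-GFP, 1% FBS, 500 pg/mL TGF-beta final, 18 h; per-cell GFP summed per well; curves fitted and categorized by class.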
# * hit, by the source's call; ? = inconclusive; . = no result shown. The list is not random: actives were taken first. Their share in the collection is about 17%. The call rests on the fitted dose curve; in most records, active means well fitted curve in the direction sought with a large enough effect; inconclusive means small, poorly fitted or top-dose-only effect, or another doubt; inactive means no such curve, though single readings can be large; an effect the other way counts as inactive or inconclusive. Potency means the concentration at half of the fitted maximal effect.
SMILES,DT40 TDP1 no CPT,DT40 TDP1 CPT,HepG2 tox,HT1080 IDH1KD tx,HT1080-NT tox,TGFb inhibitor
C[C@H]1CN([C@@H](C)CO)S(=O)(=O)c2ccc(Br)cc2O[C@@H]1CN(C)Cc1cccc(F)c1,16.4µM*,16.4µM*,12.6µM*,-22.8%,?,17.8µM*
O=C(NN1C(=O)c2ccccc2NC1c1ccc([N+](=O)[O-])o1)c1ccccc1 (stereo not drawn),16.4µM*,?,-29.6%,-15.5%,-15.1%,?
COc1ccccc1NC(=O)Cn1nnc(-c2ccccc2NS(=O)(=O)c2ccccc2)n1,18.4µM*,13µM*,4.7%,-16.3%,-5.5%,-9.8%
COc1cc(C2C(C#N)=C(N)Oc3cc(C)oc(=O)c32)cc(OC)c1OC (stereo not drawn),23.1µM*,?,3.4%,15.5%,14.0%,21.2%
NC(=O)c1ccc(NC(=O)c2ccc(COc3ccccc3Br)cc2)cc1,-13.4%,-16.7%,-3.6%,23.1%,12.7%,0.0%
CCOc1ccccc1Nc1nnc(-c2cc3cc(Cl)ccc3oc2=O)s1,2.31µM*,2.31µM*,10.2%,.,.,0.3%
CC(C)(C)OC(=O)NCCCCCNC(=O)c1ncn2c1c(=O)[nH]c1ccccc12,20.6µM*,?,6.3%,12.3%,-5.5%,4.8%
Cc1c(C(=O)NC2CCCc3ccccc32)cccc1[N+](=O)[O-] (stereo not drawn),13µM*,?,0.4%,-5.1%,-1.2%,29.3%
CC(=O)N1CCN(S(=O)(=O)c2cccc(C(=O)Nc3cc(C(F)(F)F)ccc3N3CCOCC3)c2)CC1,1.3%,-1.3%,0.0%,16.6%,0.7%,20.8%
Cc1ccc(C(=O)NC(=C(Cl)Cl)S(=O)(=O)c2ccc(Cl)cc2)cc1,18.4µM*,?,-11.4%,?,?,?
CN(CC1COCCO1)C(=O)c1cnn(-c2ncc3c(n2)-c2ccccc2CC3)c1C1CC1 (stereo not drawn),-28.1%,?,.,.,.,.
COc1ccc(NC2=NCC(Cc3ccc(Br)cc3)S2)cc1 (stereo not drawn),25.9µM*,?,-39.8%,20.6µM*,?,?
COc1ccc(CN2C(=O)CSCC2(C)C(=O)NCc2ccccc2)cc1OC (stereo not drawn),?,3.6%,.,-19.1%,4.4%,.
O=C(N/N=C\c1cc(Br)cs1)C1COc2ccccc2O1 (stereo not drawn),?,?,-19.0%,?,?,-3.4%
O=C(Nc1cccc([N+](=O)[O-])c1)c1ccc2snnc2c1,13.3%,12.3%,10.0%,10.0%,20.7%,-2.6%
COc1ccc(F)cc1-c1cc(C(=O)NCc2cccc(C(F)(F)F)c2)[nH]n1,?,?,-6.2%,?,-26.9%,?
O=C(Cc1ccc(OCCC2CCCCC2)cc1)NO,10µM*,7.08µM*,-7.3%,.,.,-14.8%
O=C(N/N=C/c1ccccn1)c1ccc(Br)cc1,14.6µM*,20.6µM*,-8.0%,?,-20.9%,?
CC(C)c1ccc(C(=O)N2CCCC(c3cc(C(=O)Nc4ccc5c(c4)OCO5)no3)C2)cc1 (stereo not drawn),20.6µM*,?,4.9%,-10.8%,-19.4%,-3.4%
C[N+]1(CC(=O)c2c3ccccc3cc3ccccc23)CCOCC1,10µM*,15.8µM*,-24.5%,.,.,3.3%
